The structures appear in SMILES notation. The source made the active and inactive calls. The calls were made as follows: active = hit-call score of the fitted dose curve at least 0.9, where 1 is the maximum; inactive = score below 0.9.

Read-out in this assay: Alpha-fetoprotein (AFP) gene, AFP (gene 174)
The assay can be described thus: LTEA_HepaRG_AFP: Life Technologies and Expression Analysis (LTEA) Assay for Alpha-fetoprotein (AFP) gene using HepaRG (AID 2283472).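 As to AC50: AFP transcript by TaqMan qRT-PCR normalized to ACTB GAPDH and POLR2A.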 To be noted: mRNA level, 48 h; actives raise or lower the signal. The method, then: It is a marker of Undifferentiated hepatocyte.Data from the assay component LTEA_HepaRG_AFP was analyzed into 1 endpoint. This assay endpoint, LTEA_HepaRG_AFP, was analyzed with bidirectional fitting relative to DMSO as the negative control and baseline of activity. Using a type of inducible reporter, measures of mRNA induction for gain or loss-of-signal activity can be used to understand regulation of transcription factor activity. To generalize the intended target to other relatable targets, this assay endpoint is annotated to the background measurement intended target family, where the subfamily is assay control.
A total of 1060 chemcials from the ToxCast library were tested in eight-point concentration-response experiments. Cell culture and cytotoxicity assays were conducted at Thermo Fisher Scientific's Custom Services facility (Madison, WI). A single lot of human HepaRG cells (Thermo Fisher Scientific, Frederick, MD) was used for the cell culture experiments. 96-well format collagen type I coated plates of human HepaRG cells were prepared using established methods. Briefly, cryopreserved HepaRG cells were thawed, plated at a density of approximately 100,000 cells/well in HepaRG Thaw, Plate, and General Purpose media (HPRG770, Thermo Fisher Scientific), and incubated for 48 hours. 0.5% DMSO was selected as vehicle control to balance the requisite need of DMSO in HepaRG cultures to maintain differentiation (for example, baseline metabolism, proportions of hepatocytes vs. cholangiocytes), while enabling further hepatic receptor pathway activation (for example, PXR and CAR) in response to chemical exposure. 48 hours after plating, the culture medium was replaced with HepaRG Serum-Free Incudtion Media. Cells were exposed to each test chemical in duplicate and maintained in CO2 incubators for another 48 hours. Chemical plates were thawed to room temperature and 200x concentrations of treatment groups were prepared. 8-point conentration-reponse curves were made with the highest exposure at 100 uM, followed by half-log dilutions, all in 0.5% DMSO. Each test plate contained variouse controls, induction positive controls (1mM phenobarbital), cytotoxicity positive controls ([…] aflatoxin B1), vehicle controls (0.5% DMSO), and total lysis controls (0.5% DMSO). Cell morphology images were taken using an Essen IncuCyte FLR automated microscope, with six 96-well plates imaged in about 24 minutes. Images were captured and exported and JPEG files. Spent culture media was transfered to black-well plates for the LDH assay, and remaining media was sorted at -80 C for later use. Cells were treated with RLT buffer and frozen until shipped for gene expression analysis. Total RNA was isolated from the cell suspension in 75 uL of Buffer RLT (Qiagen, Germantown, MD 20874) by Quintiles/Expression Analysis (Durham, NC) using a custom isolation procedure. Total RNA from each plate well was transferred to a preamplification plate. Fluidigm's 96.96 Dynamic ArrayTM (Fluidigm, Amsterdam, the Netherlands) technology was used for gene expression analyses by quantitative reverse transcription polymerase chain reaction (qRT-PCR, performed by Quintiles/Expression Analysis, Durham, NC)89. Standard TaqManTM Assays (Applied Biosystems/ThermoFisher Scientific, Foster City, CA) were used to assess the expression of 93 genes selected based on their selectivity and sensitivity to important hepatic receptors known to be modulated by environmental chemicals; importance in human hepatocyte functionality; and hepatotoxicity. Three "housekeeping" endogenous control genes were also included and used for normalization: actin beta (ACTB), Glyceraldehyde 3 phosphate dehydrogenase (GAPDH) and RNA Polymerase II Subunit A (POLR2A). qRT-PCR was conducted according to the manufacturer's protocol.
For orientation: AC50 means the concentration giving half of the maximal activity seen. On to `CCCN(C1CCN(C(=O)C2CCNCC2)CC1)[C@@H]1CCc2ccc(OC)cc2C1`, for which the AC50 is 76.2 µM (active).
As for `NC(=O)NO`, the molecule was classed as inactive.
`COc1ccc(/C=C/S(=O)(=O)NC(=O)c2ccc(C)cc2Cl)cc1`: the molecule was called inactive.
As to `O=C1CCCCCN1`, the molecule was called inactive.
Regarding `O=C1OC(=O)C2C3C=CC(C3)C12` (stereo not given), the call was inactive.
As for `CCOCCOCCOCCO`, the molecule was classed as inactive.
As for `Cc1c(-c2cccnc2)c2ccccc2n1CCCCC(=O)O`, the result was inactive.
With `CNCc1ccc(NC(=O)c2c[nH]c3c2C(=O)CCC3)cc1`, the molecule was classed as inactive.
For the molecule `CC(C)(O)c1coc(S(=O)(=O)NC(=O)Nc2c3c(cc4c2CCC4)CCC3)c1`, the call was inactive.
For `C=CC(=C)CCC=C(C)C`, the molecule was classed as inactive.
`CCC(C)(C)C(=O)O[C@H]1C[C@@H](C)C=C2C=C[C@H](C)[C@H](CC[C@@H]3C[C@@H](O)CC(=O)O3)[C@H]21`: the outcome was inactive.
As for `O=c1n(CC2CO2)c(=O)n(CC2CO2)c(=O)n1CC1CO1` (stereo not given), the call was inactive.
`COCCOc1cc2cc(C(=O)NC3CCN(C(C)C)CC3)n(CC(=O)Nc3ccc(Cl)cn3)c2cn1`: the AC50 was 65 µM (active).
Regarding `CCn1nc(Cc2ccccc2)cc1C1CCN(C[C@H]2C[C@H](N(C)[C@@H](C(=O)O)C(C)C)C[C@@H]2c2cccc(F)c2)CC1`, the AC50 is 50 µM (active).
`COC(=O)c1c(Cl)c(Cl)c(C(=O)OC)c(Cl)c1Cl`: the outcome was inactive.
Turning to `CC(C)=CCC/C(C)=C\CO`, the molecule was called inactive.
Same read-out and setting: to `O=C(O)c1cccc(Oc2ccccc2)c1` belongs “inactive”; to `CCCCCCCCCCCCc1ccccc1`, “inactive”.
Turning to `O=C(O)CCN(C1(C(=O)NO)CCCC1)S(=O)(=O)c1ccc(Oc2ccc(F)cc2)cc1`, the outcome was inactive.
On to `Cn1c(=O)c2c(ncn2C)n(C)c1=O`, for which the molecule was called inactive.
On the same count and under the same terms, to `CC[C@H]1OC(=O)[C@H](C)[C@@H](O[C@H]2C[C@@](C)(OC)[C@@H](O)[C@H](C)O2)[C@H](C)[C@@H](O[C@@H]2O[C@H](C)C[C@H](N(C)C)[C@H]2O)[C@](C)(O)C[C@@H](C)C(=O)[C@H](C)[C@@H](O)[C@]1(C)O` belongs “inactive”.
With `Nc1ccc(Nc2ccccc2)cc1`, the AC50 was 75.9 µM (active).
Turning to `COC(=O)c1ccccc1O`, the result was inactive.
For the molecule `Nc1nc2ncc(CNc3ccc(C(=O)N[C@@H](CCC(=O)O)C(=O)O)cc3)nc2c(=O)[nH]1`, the result was inactive.
As to `CCCCCCCCCCCCCCCO`, the outcome was inactive.
Turning to `CC1=CC(=O)CC(C)(C)C1`, the molecule was classed as inactive.
The same measure, in the same setting: to `COc1cccc(-c2ccc(/C=C\CN3CCCCCC3)cc2Cl)c1` belongs “inactive”.
On to `COC(=O)CC(=O)OC`, for which the half-maximal activity concentration (AC50) is 50 µM (active).
As for `CC(C)CCCCCCOC(=O)c1ccc(C(=O)OCCCCCCC(C)C)c(C(=O)OCCCCCCC(C)C)c1`, the molecule was called inactive.
As for `Fc1ccccc1[C@@H](F)COC1CCC(Nc2ncnc3[nH]ncc23)CC1` (stereo not given in full), the concentration at half-maximal activity (AC50) is 27.2 µM (active).
In the case of `CC(=O)c1ccc2c(c1)[C@H](NC(=O)c1ccc(F)cc1)[C@@H](O)C(C)(C)O2`, the result was inactive.
In the case of `COc1ccc2sc(C(=O)Nc3nnn[nH]3)c(OC(C)C)c2c1`, the concentration at half-maximal activity (AC50) was 59.5 µM (active).
`O=C(NS(=O)(=O)/C=C/c1ccccc1)c1ccc(F)cc1Cl`: the AC50 is 18.9 µM (active).
On to `CN(C)c1ccc(Cc2ccc(N(C)C)cc2)cc1`, for which the AC50 was 50 µM (active).
Same read-out and setting: to `Cn1cnc([N+](=O)[O-])c1Sc1ncnc2nc[nH]c12` belongs 5.38 µM (active).
For `CCCC(=O)OCC`, the result was inactive.
As for `C[C@](N)(Cc1ccc(O)c(O)c1)C(=O)O`, the molecule was called inactive.
Regarding `Oc1ccc2c(c1)-c1ccccc1C2`, the molecule was classed as inactive.
Consider `CCCCCCCCO`, for which the molecule was called inactive.
In the case of `Clc1nc(Cl)c(Cl)c(Cl)c1Cl`, the molecule was called inactive.

For the origin of these results see PubChem BioAssay (EPA / NIEHS).
